Data as given in PubChem BioAssay (NCI).
This is part of a sample that, as a whole, favours compounds with a hit. Of some 83,000 tested, about 20% had one in any assay.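 Assay: single dose, 48 h. Readout: percent growth (0 = no net growth; negative = cell death). Active: <10.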 A number with no mark means an inactive call. Active and inactive are the calls of the source.

What follows are compounds tested on HT29 colon (assay: NCI-60 one-dose screen, 48 h (100 = growth as untreated, 0 = no growth, -100 = all killed)). Conditions: 10 µM.
Procedure: Growth inhibition of the HT29 human tumor cell line is measured as a screen for anti-cancer activity. Cells are grown in 96 well plates and exposed to the test compound for 48 hours. Compounds are tested at a single concentration, which is 10^-5 M for most compounds. The reported endpoint is percent growth (GI% or GIPRCNT), where numbers from 0 - 100% represent growth inhibition, and numbers from -100% - 0 represent cell death. For example, a value of 40 represents 60% growth inhibition. A value of 0 means no net growth occurred over the course of the experiment. A value of -40 indicates 40% of cells at the beginning of the experiment died by the end of the experiment. A value of -100 means all cells are dead at the end of the experiment.
NCI-60 Human Tumor Cell Lines Screen was performed using the standard one-dose NCI protocol, which is described in more detail at https://dtp.cancer.gov/discovery_development/nci-60/default.htm.
Compounds with GIPRCNT values below 10 were considered active. Activity score was based on GIPRCNT using the following formula: […]
Score is 0 for GIPRCNT values of 100 or above, 50 for GIPRCNT values of 0, and 100 for GIPRCNT values of -100.
`c1ccc(C(=C(c2ccc(OCCN3CCCCC3)cc2)c2ccc(OCCN3CCCCC3)cc2)C2CCCC2)cc1` was tested, and the growth was -96.2% (active).
In the case of `COc1cccc(/C=N/NC(=O)c2ccc3nc(-c4ccc(Cl)cc4)[nH]c3c2)c1O`, the growth is reported as -79.7% (active).
Work on `CCCn1c(=O)c2[nH]c(-c3ccc(OCc4nc5ccc(C#N)cc5[nH]4)cc3)nc2n(CCC)c1=O` yielded a growth of 88.5%.
`CCC(C)S(=O)(=O)c1oc(-c2ccc(C)cc2)nc1S(=O)(=O)c1ccccc1` (stereo not given) was tested, and the growth was -71.5% (active).
In the case of `COc1ccc(OC)c(/C=N/NC(=O)c2ccc3nc(-c4ccc(Cl)cc4)[nH]c3c2)c1`, the growth is reported as 79.7%.
Work on `Cc1ccc(-c2nc3ccc(C(=O)N=Nc4c(O)[nH]c5ccc([N+](=O)[O-])cc45)cc3[nH]2)cc1` yielded a growth of 66.6%.
In the case of `CN1C(=O)N(C)C2SC(N/N=C/c3ccccc3F)=NC21` (stereo not given), the growth is reported as 28.2%.
In the case of `Cc1ccc(C(C)C)cc1NC(=O)c1ccccc1O`, the growth is reported as 103%.
For `C#CCNC(=O)CCC(=O)OC[C@]12CC[C@@H](C(=C)C)[C@@H]1C1CC[C@@H]3[C@@]4(C)CCCNC(C)(C)[C@@H]4CC[C@@]3(C)[C@]1(C)CC2` (stereo not given in full), the growth was -68.1% (active).
`CC(=O)Nc1ccc(-c2cn(-c3cccc(C(=O)Nc4cc(CN5CCOCC5)cc(C(F)(F)F)c4)c3)nn2)cn1` was tested, and the growth was -11.4% (active).
In the case of `OCc1[nH]nc2cc(Nc3ncc4ccc(Br)c(OC5CCC(O)CC5)c4n3)ccc12` (stereo not given), the growth is reported as -41.1% (active).
With `O=C(NO)c1ccc(CNC(=O)[C@H]2Cc3c([nH]c4ccccc34)[C@H](c3ccc(Cl)cc3)N2)cc1` the growth was 21.5%.
`O/N=C(\CSc1nnc(-c2c[nH]c3ccccc23)n1-c1ccccc1)c1ccc(Br)cc1` was tested, and the growth was -76.9% (active).
For `O=C(Nc1nc2ccc([N+](=O)[O-])cc2s1)Nc1ccccc1I`, the growth was 1.95% (active).
With `C=C[C@@]12CN3CC[C@]1(O)[C@@](C(=O)OC)(CO2)c1[nH]c2ccccc2c1C3` the growth was 92.7%.
With `CC(=O)c1cc(C(=O)N2c3ccccc3Sc3ccccc32)n2ccc(C)cc12` the growth was 32.7%.
For `O=C(CNc1nc(-c2ccccc2)cs1)Nc1ccc([N+](=O)[O-])cc1Cl`, the growth was 34.8%.
In the case of `COc1ccc([C@H]2C(C(=O)c3ccc(Cl)cc3)C3(N[C@@H]2c2ccccc2)C(=O)Nc2ccc(Cl)cc23)cc1` (stereo not given in full), the growth is reported as -50.8% (active).
`O=C(c1ccc(Cl)cc1)C1[C@H](c2ccc(Br)cc2)[C@@H](c2ccccc2)NC12C(=O)Nc1ccc(Cl)cc12` (stereo not given in full) was tested, and the growth was -49.4% (active).
For `COC[C@@H](CC(C)C)N=C1NC(=O)/C(=C/c2ccc3ncsc3c2)N1`, the growth was -14.7% (active).
Compound `COc1cc2oc(-c3cccc(C(=O)Nc4ccc(Cl)cc4)c3)cc(=O)c2c(OCCNC(=O)CNC(=O)OC(C)(C)C)c1OC` has a growth of 63.2%.
For `O=C1NC(=NC23CC4CC(CC(C4)C2)C3)N/C1=C\c1ccc2ncoc2c1`, the growth was 4.66% (active).
With `CN1CCN(c2ccc(C(=O)/C=C/c3cc(Br)ccc3F)cc2)CC1` the growth was -13.2% (active).
For `COc1ccc2[nH]c(O)c(N=NC(=O)COc3ccc(NC(=O)Nc4ccc(Cl)c(Cl)c4)cc3)c2c1`, the growth was -88.4% (active).
For `Cc1ccc(CSc2nc(Cl)c(C#N)c(-c3ccc(F)cc3)n2)cc1`, the growth was 38.4%.
With `O=C(N/N=C/c1ccc(B(O)O)o1)c1[nH]c2ccc(Br)cc2c1-c1ccccc1` the growth was 3.98% (active).
`Cc1ccc(-c2ccc(SCC(=O)Nc3ccc(S(N)(=O)=O)cc3Br)nn2)cc1` was tested, and the growth was 11.4%.
`CCOC(=O)CNC(=O)CN(Cc1ccccc1)C(=O)[C@@]1(C)CCC[C@]2(C)[C@H]3CC4C(C(C)C)=C[C@]3(CC[C@H]21)[C@@H]1C(=O)CCC(=O)[C@H]41` showed a growth of 41.1%.
`CCCCCCCCCCCCCCCCCCCC(=O)NCCc1c[nH]c2ccc(O)cc12` gave a growth of 121%.
For `COc1ccc(N(C)c2cc(C#N)nc3ccccc23)cc1/C=C/C(=O)NO`, the growth was -19.5% (active).
In the case of `CN1CCN(Cc2ccc(C(=O)Nc3cccc(Nc4ccc5cc(O)ccc5n4)c3)cc2C(F)(F)F)CC1`, the growth is reported as -49.4% (active).
For `O=C1Nc2ccc(Cl)cc2/C1=C/c1ccc(OCc2ccccn2)cc1`, the growth was 67.5%.
`COc1ccc(C(=O)NC(=S)N2CCN(c3ncnc4c3cnn4-c3ccccc3)CC2)cc1` showed a growth of 80.5%.
In the case of `C/C(=N\N=C\c1ccc(N(C)C)cc1)c1ccc2c(c1)Nc1ccccc1S2`, the growth is reported as 52.5%.
Compound `Cc1cccc2cc(-c3cc(-c4ccccc4)nc(=O)[nH]3)c(Cl)nc12` has a growth of 107%.
For `Oc1ccc(/C=C2\CCCc3cc4ccc(O)cc4[o+]c32)c(O)c1`, the growth was 88.5%.
Compound `Nc1nnc(-c2c[nH]c3ccc(F)cc23)c(-c2c[nH]c3ncccc23)n1` has a growth of 59.5%.
`O=C1CCC(N2Cc3cc(CC(=O)Nc4ccc(N5CCCCC5)cc4)ccc3C2=O)C(=O)N1` (stereo not given) was tested, and the growth was 77.4%.
In the case of `COc1cccc(/C=C2\N=C(C)N(CCc3ccc(S(N)(=O)=O)cc3)C2=O)c1`, the growth is reported as 108%.
Compound `N#Cc1ccc(-c2nn(-c3ccc(C(=O)O)cc3)cc2CNc2cc(Cl)cc(Cl)c2)cc1` has a growth of 39.7%.
